Sequences and labels used below:
B1: ENSMUSG00000022095.66|Fam160b2 (ssRNA)
RNA: GGGAGUUCUACAGUCCGACGAUCGCUUCGAUAUCCGCAUGCUAACAACUCCAGGGGCCAGGGAGAUGAACUGCUGUCUUUGAGGCUGGCUAAAAAAACAAUCCAGUCCAGAGAGAUGGGGAGGGGGGGAGCAAGAACCCUGUCUGUUACAUUAGGUAUCAUGGAAGCUGCUAAGACUCGGCAGGUUUCUCCGAGGCUUCACGAACAGUAGUGGAGGAGACAGAGGAGGAGGCUGAGGGGAAGCCCCCUCUUCCUGCUCUACCCUCCUGGAGGCUGUUGCAAAAUUCCCAACUGCCUCCUGGCACUCUUGCGGUCGCACUAGUGUGGAAUUCUCGGGUGUCAAGG
B2: ENSMUSG00000004113.466|Cacna1b (ssRNA)
RNA: GGGAGUUCUACAGUCCGACGAUCGCUUCGAUAUCCGCAUGCUAUGAAGGUUUGUCGCAAAAAUUUAUAUUUAACAGUGUUGAGAGAGAGAGAGAGAGAGCGAGAGAGAGAGAGAUCCAGUCAUGCAACACAAAUGGGAUCUACUUUUAAACAACAGUCCUUUGACUAGUUUGCUGCCUGAAUAAUAUUUACAAACUAAACUUUGGAUUCUGCUCUUGUUUCUACAAUGAUUUUUUGUAUAAAGCAAAGUCCUUGGAUUAAAUAAAAACAACCCAAAAAAAAAAUCAAAAUCAAAACCCAGGAUCUCUUGCGGUCGCACUAGUGUGGAAUUCUCGGGUGUCAAGG
B3: ENSMUSG00000031028.203|Tub|203:207;209:214 (ssRNA)
RNA: GGGAGUUCUACAGUCCGACGAUCGCUUCGAUAUCCGCAUGCUAUCCUUUCUCUUCCCAGUUCCAGAGAUGAAACCCCUCCGAGUUAAUGUAUAAGGUUGGAAACCUUUCAGUAGGGAAUCAGGCAGUUCCCUGUUGAAAGUUGUCUGAGUUUUUGCACACCAUUCUGAUCUGAUGUGGCCUGUGCCUGGCUCCUCUAUGAGGACUUCGAGCUGUGCACAGACCUUAGCAGGACCACUGCACACUUACACACACACACACAGGCAGCCCAAGGGUUCUGGGGCUGGGCUUGGACACGCCCUCCACUCUUGCGGUCGCACUAGUGUGGAAUUCUCGGGUGUCAAGG
B4: ENSMUSG00000061578.408|Ksr2 (ssRNA)
RNA: GGGAGUUCUACAGUCCGACGAUCGCUUCGAUAUCCGCAUGCUAAUCAGUCUCUUCCCGGAGGAAGCAUCCGGGGGAAAUGUAUUCCUUCGCCCUGCAAGGAGCCAAUGGGAAGAGAGGGGACCAUAUAGUUAGAGACAUUCCCUACCCCCCGACCACUGACCCGUCCAGACCCUCGCUUCUUACAAUGCCUCUUCUUCUGCCAGACCAGCCACCUGCCCCACUAACACCAAAUGGCUUCUGUCCCUGCUUCACGUUGCAAAUCCUUCAAGACAGAAGUUUCAGAGGGGAUAGUUCCUUCUAACCUCUUGCGGUCGCACUAGUGUGGAAUUCUCGGGUGUCAAGG
B5: ENSMUSG00000031028.686|Tub (ssRNA)
RNA: GGGAGUUCUACAGUCCGACGAUCGCUUCGAUAUCCGCAUGCUAUAUUUUUGUUCAAAAUUAUCUGGAGUUUUAGACAAACUUGCAAAACUGUGCUUUUAUUAAGUGACUUUUUGAAUAAACUUUUUGGUAUUCUGAAGCAAAUGUAUUUAUUUAUUGGUAUGUGCAAUGACAAACUUGGUAUUUUCCCAUAAUGACAUUAUGUAUGUUGUAGAAUUUAGUGUUUGUCUAAGUACAGACAUGUAUCAACACAUUAAACUUGAACUGUUUGACGGCUGUGUCCUUGGUUUUCAUAGAGAAGAGAACUCUUGCGGUCGCACUAGUGUGGAAUUCUCGGGUGUCAAGG
B6: ENSMUSG00000029636.181|Wasf3 (ssRNA)
RNA: GGGAGUUCUACAGUCCGACGAUCGCUUCGAUAUCCGCAUGCUACACAGCUCUCUUCUCUCCUGUUGUCGGCACAUUUUCAAUUUUAAAAAGUACCUCACAAGAUAAACUUGAUUCAGCCAGUUGCCCGGGCAGAGACCUGACUUCCCCUCUCCUGCCCUGAUCCUUUUUACCAAAUGGCGAUUCCAUAGUCCUGGCUGAGGCAGGGGCUCAAAGUCCAGUGUCUGCUUUGCAAUUCUGGAAGGACAGCUGCUUAUUUAAAUAAGUCUGUGAUAUCCGCAGGCUUGGGUUACAGGGAGGACCUUCUCUUGCGGUCGCACUAGUGUGGAAUUCUCGGGUGUCAAGG
B7: ENSMUSG00000029028.53|Lrrc47|5:9;12:16;18:22;45:49;64:68;70:74;86:90;93:97;118:122;134:139;141:145;147:151;163:168;170:174;191:195;197:201;208:212;214:218;235:2 … (ssRNA)
RNA: GGGAGUUCUACAGUCCGACGAUCGCUUCGAUAUCCGCAUGCUAUGUCACACAAGCAUACGCACACCUGUAGAUCUUUGUAGGUGUAGCAUACCUGUAGGUAUCUGGCACACGCAUACCUGUAGAUGUCACACAAGCACACGAUAUGCUGUAGGUAUCUGGCACACCUGUAGGUGUCACACACGCACACGCACACCUGUGGGUGUCACACACGCACACCUGUAGGUGUCUGUAGCACACGCAUACCUGCAGCACACGCACACCUGUAGAUCUCUAUAGCACACGCACACCUGUAGGGGUCUGUGCUCUUGCGGUCGCACUAGUGUGGAAUUCUCGGGUGUCAAGG
B8: ENSMUSG00000028439.167|Fam219a (ssRNA)
RNA: GGGAGUUCUACAGUCCGACGAUCGCUUCGAUAUCCGCAUGCUAUACAGUGAGCCAAGUGGCUGUAUGAUAUGGUAUGGUAUGGUAUGGUAUGGUAUGGUAUGGUAUGCACAUGUGUGUGCAUGUGUGUGUGCCUGUGUGUGUGCGUGUGCGUGUGUGUAUGUGUGUGCGUGUGUGUGUGUGUGUGUUGUACCCGAGUGUGUGUUGAGCCUAUCUGUCCAGGGAACCAGAUUGGUGUCCGAGAUGAGGAAAUGGCUGUGGCCUGGGAAAUCAGUGAGAGGCCGCUUGGGAAUGAGAAUGCAGUGCUCUUGCGGUCGCACUAGUGUGGAAUUCUCGGGUGUCAAGG
B9: ENSMUSG00000028439.165|Fam219a (ssRNA)
RNA: GGGAGUUCUACAGUCCGACGAUCGCUUCGAUAUCCGCAUGCUAAGCUUAAGGAAAUACAGUGAGCCAAGUGGCUGUAUGAUAUGGUAUGGUAUGGUAUGGUAUGGUAUGGUAUGGUAUGCACAUGUGUGUGCAUGUGUGUGUGCCUGUGUGUGUGCGUGUGCGUGUGUGUAUGUGUGUGCGUGUGUGUGUGUGUGUGUUGUACCCGAGUGUGUGUUGAGCCUAUCUGUCCAGGGAACCAGAUUGGUGUCCGAGAUGAGGAAAUGGCUGUGGCCUGGGAAAUCAGUGAGAGGCCGCUUGGGAAUCUCUUGCGGUCGCACUAGUGUGGAAUUCUCGGGUGUCAAGG
B10: ENSMUSG00000028439.166|Fam219a (ssRNA)
RNA: GGGAGUUCUACAGUCCGACGAUCGCUUCGAUAUCCGCAUGCUAAGGAAAUACAGUGAGCCAAGUGGCUGUAUGAUAUGGUAUGGUAUGGUAUGGUAUGGUAUGGUAUGGUAUGCACAUGUGUGUGCAUGUGUGUGUGCCUGUGUGUGUGCGUGUGCGUGUGUGUAUGUGUGUGCGUGUGUGUGUGUGUGUGUUGUACCCGAGUGUGUGUUGAGCCUAUCUGUCCAGGGAACCAGAUUGGUGUCCGAGAUGAGGAAAUGGCUGUGGCCUGGGAAAUCAGUGAGAGGCCGCUUGGGAAUGAGAAUCUCUUGCGGUCGCACUAGUGUGGAAUUCUCGGGUGUCAAGG
B11: ENSMUSG00000028439.164|Fam219a (ssRNA)
RNA: GGGAGUUCUACAGUCCGACGAUCGCUUCGAUAUCCGCAUGCUAAGAGCAAGCUUAAGGAAAUACAGUGAGCCAAGUGGCUGUAUGAUAUGGUAUGGUAUGGUAUGGUAUGGUAUGGUAUGGUAUGCACAUGUGUGUGCAUGUGUGUGUGCCUGUGUGUGUGCGUGUGCGUGUGUGUAUGUGUGUGCGUGUGUGUGUGUGUGUGUUGUACCCGAGUGUGUGUUGAGCCUAUCUGUCCAGGGAACCAGAUUGGUGUCCGAGAUGAGGAAAUGGCUGUGGCCUGGGAAAUCAGUGAGAGGCCGCUUCUCUUGCGGUCGCACUAGUGUGGAAUUCUCGGGUGUCAAGG
B12: ENSMUSG00000028439.163|Fam219a (ssRNA)
RNA: GGGAGUUCUACAGUCCGACGAUCGCUUCGAUAUCCGCAUGCUAUCUUCAAGAGCAAGCUUAAGGAAAUACAGUGAGCCAAGUGGCUGUAUGAUAUGGUAUGGUAUGGUAUGGUAUGGUAUGGUAUGGUAUGCACAUGUGUGUGCAUGUGUGUGUGCCUGUGUGUGUGCGUGUGCGUGUGUGUAUGUGUGUGCGUGUGUGUGUGUGUGUGUUGUACCCGAGUGUGUGUUGAGCCUAUCUGUCCAGGGAACCAGAUUGGUGUCCGAGAUGAGGAAAUGGCUGUGGCCUGGGAAAUCAGUGAGAGGCUCUUGCGGUCGCACUAGUGUGGAAUUCUCGGGUGUCAAGG
B13: ENSMUSG00000028439.168|Fam219a (ssRNA)
RNA: GGGAGUUCUACAGUCCGACGAUCGCUUCGAUAUCCGCAUGCUAGAGCCAAGUGGCUGUAUGAUAUGGUAUGGUAUGGUAUGGUAUGGUAUGGUAUGGUAUGCACAUGUGUGUGCAUGUGUGUGUGCCUGUGUGUGUGCGUGUGCGUGUGUGUAUGUGUGUGCGUGUGUGUGUGUGUGUGUUGUACCCGAGUGUGUGUUGAGCCUAUCUGUCCAGGGAACCAGAUUGGUGUCCGAGAUGAGGAAAUGGCUGUGGCCUGGGAAAUCAGUGAGAGGCCGCUUGGGAAUGAGAAUGCAGUGGACUGACUCUUGCGGUCGCACUAGUGUGGAAUUCUCGGGUGUCAAGG
B14: ENSMUSG00000028439.169|Fam219a (ssRNA)
RNA: GGGAGUUCUACAGUCCGACGAUCGCUUCGAUAUCCGCAUGCUAAGUGGCUGUAUGAUAUGGUAUGGUAUGGUAUGGUAUGGUAUGGUAUGGUAUGCACAUGUGUGUGCAUGUGUGUGUGCCUGUGUGUGUGCGUGUGCGUGUGUGUAUGUGUGUGCGUGUGUGUGUGUGUGUGUUGUACCCGAGUGUGUGUUGAGCCUAUCUGUCCAGGGAACCAGAUUGGUGUCCGAGAUGAGGAAAUGGCUGUGGCCUGGGAAAUCAGUGAGAGGCCGCUUGGGAAUGAGAAUGCAGUGGACUGAAAGCACCUCUUGCGGUCGCACUAGUGUGGAAUUCUCGGGUGUCAAGG

Whole data set: some 9,900 sequences, median “r (bound/input frequency ratio)” near 0.7, cut for the highest 2% near 6.5. Many of the other results were omitted from the sample, so the highest values are more common in it than they were.

TDP-43, sequence (Q13148 whole entry): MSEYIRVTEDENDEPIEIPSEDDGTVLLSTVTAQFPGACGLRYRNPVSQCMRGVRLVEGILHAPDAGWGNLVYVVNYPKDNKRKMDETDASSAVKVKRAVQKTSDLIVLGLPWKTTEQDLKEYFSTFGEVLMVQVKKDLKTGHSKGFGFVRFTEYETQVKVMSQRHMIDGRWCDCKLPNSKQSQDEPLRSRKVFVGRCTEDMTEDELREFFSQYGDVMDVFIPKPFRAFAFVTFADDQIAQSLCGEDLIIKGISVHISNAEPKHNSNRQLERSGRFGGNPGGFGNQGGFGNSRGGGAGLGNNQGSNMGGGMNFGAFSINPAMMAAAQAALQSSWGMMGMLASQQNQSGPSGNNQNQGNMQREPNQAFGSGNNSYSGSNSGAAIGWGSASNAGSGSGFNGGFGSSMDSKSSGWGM

In the experiment the target is TDP-43 (Homo sapiens, UniProt Q13148 1-414). The experiment is described as follows: RNA Bind-n-Seq with designed 260-mer pool; 25 mM Tris-HCl, 150 mM KCl, 3 mM MgCl2, BSA (printed 500 mg/mL), 20 units/mL SUPERase IN; pH not stated; 500 nM RNA pool, 1 h, 4 C; TDP-43 5, 50, 500 nM; high values mean tight binding. The following applies: protein: recombinant; tags: SBP (GST cleaved off with PreScission; pGEX-GST-SBP). In a few lines:
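Recombinant SBP-tagged TDP-43 at 5, 50 or 500 nM was captured on streptavidin beads, then incubated 1 h at 4 °C with 500 nM of an in vitro-transcribed 260-nt 3′ UTR oligo pool in 25 mM Tris-HCl, 150 mM KCl, 3 mM MgCl2, BSA and SUPERase IN. Bound RNA was washed, eluted with biotin, reverse transcribed, PCR-amplified and sequenced. Binding is R, each oligo's mapped-read-normalized abundance in the bound sample divided by its abundance in input. Duplicates used two independent protein batches.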
In the case of B1, the binding signal is 0.965 R (bound/input frequency ratio).
For B2, the binding signal is 0.589 R (bound/input frequency ratio).
Take B3: the binding signal is 1.57 R (bound/input frequency ratio).
Regarding B4, the binding signal is 1.09 R (bound/input frequency ratio).
In the case of B5 it was 0.181 R (bound/input frequency ratio); in that of B6, 0.344 R (bound/input frequency ratio).
In the case of B7 it was 0.453 R (bound/input frequency ratio); in that of B8, 6.28 R (bound/input frequency ratio).
In the case of B9 it was 6.33 R (bound/input frequency ratio); in that of B10, 6.86 R (bound/input frequency ratio).
B11: the binding signal is 8.42 R (bound/input frequency ratio).
With B12, the binding signal was 5.79 R (bound/input frequency ratio).
In the case of B13 it was 7.15 R (bound/input frequency ratio); in that of B14, 6.41 R (bound/input frequency ratio).
